Assay results taken from PubChem BioAssay AID1963316 (National Center for Advancing Translational Sciences (NCATS), 2024).
Results filed as inconclusive are left out. Active and inactive are the calls of the source. The call rests on the fitted dose curve.

Target: Tyrosine-protein kinase ABL1 (Homo sapiens) (UniProt P00519)
Test: ABL1 kinase (ABL1-N-HiBiT) SDR gain of signal screen - plus ATP
Details: purified ABL1-N-HiBiT enzyme, HiBiT luminescence with 50 uM ATP, 30 min; series mostly up to 57.5 µM
Source text: National Center for Advancing Translational Sciences (NCATS),
National Institute of Health (NIH), Maryland
Discovery and optimization of novel protein-binding ligands underlies many of the methods and applications of biology, drug discovery, clinical diagnostics, and environmental toxicology. Assays for detecting the interaction of, for example, a molecule with a macromolecular target also referred to here as the target of interest (TOI) is dependent on a compatible output technology. Depending on the nature and knowledge surrounding the TOI, whether a receptor, enzyme, regulatory subunit or scaffold, or a sequence-defined nucleic acid folded into a complex tertiary structure, assay strategies can vary widely.
Here we exploit ligand-biased changes in the structural dynamics of the target protein to control reporter alpha complementation allowing a non-competitive, non-functional, non-separation measure of ligand-target interaction.
Secondly, we show the specificity and sensitivity of the SDR for the Abelson tyrosine kinase (ABL1) compared to the serine/threonine protein kinase A, using an enriched chemical library of 128 compounds selected, in part, for activity annotated with ABL1 kinase activity using the Pharos database (3).
(1) A. S. Dixon et al., NanoLuc Complementation Reporter Optimized for Accurate Measurement of Protein Interactions in Cells. ACS Chem Biol 11, 400-408 (2016).
Chemistry & Biology, 19, 1060 - 1072 (2012).
(3) K. J. Kelleher et al., Pharos 2023: an integrated resource for the understudied human proteome. Nucleic Acids Res 51, D1405-D1416 (2023).
PROTOCOL TABLE (as described by Inglese J, Shamu CE and Guy RK. 2007)
SEQUENCE No. (e.g., 1, 2, 3, etc.); […] (e.g., C. elegans, Compounds, Incubation, Read, etc.); VALUE and DESCRIPTION.
1. Reagent. Dispense 4 uL ABL1-N-HiBiT enzyme per well at a final enzyme concentration of 10 nM in buffer with 50 uM ATP (SDR assay) into columns 2-48 of four replicate Greiner 1536-well white, solid bottom high base, medium plates per assay. Dispense respective buffer without enzyme at 4 uL/well in column 1 of assay plates using BioRaptr 2.
2. Compounds. Library compounds added at 23 nL/well by pin transfer. DMSO neutral control and imatinib positive control added at 25 nL/well, transfer by Mosquito dispenser.
3. Incubation. Incubate enzyme and compounds at room temperature for 30 min, protected from light.
4. Reagent. (SDR assay) Add 3 uL/well of Nano-Glo HiBiT reagent (Promega) to assay plates with ATP.
5. Incubation. (SDR assay) Incubate enzyme solution and HiBiT reagent at room temperature for 10 min, protect from light.
6. Detector. (SDR assay) Luminescence measured using CCD-based camera (ViewLux) with settings as follows: Exposure, 1 sec; Gain, High; Speed, Slow; Binning, 2X.
Inglese J, Shamu CE and Guy RK, Reporting data from high throughput screening of small molecule libraries, Nature Chemical Biology, 2007, 3(8): 438-441. doi.org/10.1038/nchembio0807-438.

Chain of Tyrosine-protein kinase ABL1 (Homo sapiens) (P00519 whole entry, looked up): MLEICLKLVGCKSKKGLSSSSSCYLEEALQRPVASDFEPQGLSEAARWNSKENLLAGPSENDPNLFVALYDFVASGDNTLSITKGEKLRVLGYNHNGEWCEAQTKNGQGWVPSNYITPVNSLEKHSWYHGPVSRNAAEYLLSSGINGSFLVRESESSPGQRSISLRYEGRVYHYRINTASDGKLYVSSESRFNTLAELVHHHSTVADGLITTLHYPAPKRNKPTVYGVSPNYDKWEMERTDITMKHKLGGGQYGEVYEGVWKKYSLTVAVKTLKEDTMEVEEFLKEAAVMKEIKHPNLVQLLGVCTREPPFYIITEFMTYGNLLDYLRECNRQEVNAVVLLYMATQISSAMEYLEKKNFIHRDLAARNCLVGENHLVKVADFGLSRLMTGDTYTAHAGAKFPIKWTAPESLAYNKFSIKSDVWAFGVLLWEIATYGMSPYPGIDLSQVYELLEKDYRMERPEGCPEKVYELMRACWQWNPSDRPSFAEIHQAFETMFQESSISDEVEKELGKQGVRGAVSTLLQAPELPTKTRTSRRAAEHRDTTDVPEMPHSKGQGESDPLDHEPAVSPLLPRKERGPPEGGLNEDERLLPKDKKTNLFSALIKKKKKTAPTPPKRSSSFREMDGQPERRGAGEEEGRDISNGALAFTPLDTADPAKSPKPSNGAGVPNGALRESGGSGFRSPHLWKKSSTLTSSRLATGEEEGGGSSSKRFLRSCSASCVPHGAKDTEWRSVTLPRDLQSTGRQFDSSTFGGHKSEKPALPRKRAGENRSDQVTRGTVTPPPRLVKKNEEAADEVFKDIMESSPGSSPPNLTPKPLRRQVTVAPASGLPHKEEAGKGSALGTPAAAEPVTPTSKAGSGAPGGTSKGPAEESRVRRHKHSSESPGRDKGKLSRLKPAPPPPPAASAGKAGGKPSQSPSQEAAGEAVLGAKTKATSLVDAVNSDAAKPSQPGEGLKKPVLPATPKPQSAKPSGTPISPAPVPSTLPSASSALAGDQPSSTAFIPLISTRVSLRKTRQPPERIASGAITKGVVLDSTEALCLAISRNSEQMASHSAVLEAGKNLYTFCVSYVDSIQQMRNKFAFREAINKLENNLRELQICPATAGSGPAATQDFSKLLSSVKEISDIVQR

Structure (SMILES)	outcome
CCNC(=O)C[C@@H]1N=C(c2ccc(Cl)cc2)c2cc(OC)ccc2-n2c(C)nnc21	inactive
N#Cc1cn([C@@H]2O[C@H](CO)[C@H](O)[C@@H]2O)c2ncnc(N)c12	inactive
O=[N+]([O-])O[C@H]1CO[C@H]2[C@@H]1OC[C@H]2O[N+](=O)[O-]	inactive
C/C(O)=C(\C#N)C(=O)Nc1cc(Br)ccc1Br	inactive
Cc1[nH]nc2ccc(-c3cncc(OC[C@@H](N)Cc4c[nH]c5ccccc45)c3)cc12	inactive
O=C(NCCCNc1nc(Nc2ccc(N3CCOCC3)cc2)ncc1C1CC1)C1CCC1	inactive
